Source: PubChem (several laboratories)
Compounds with a hit are over-represented: about 1.4% of the library has one in this group of screens.
UHRF1 MBD2 ctr = UHRF1 methylated DNA binding inhibitors, primary screen, counter-screen for MBD2 inhibitor project, biochemical, TR-FRET, human UHRF1, single concentration; inhibition, % at 4.4 µM; 370,000 tested, 0.75% active; E3 ubiquitin-protein ligase UHRF1 (Homo sapiens), Q96T88; AID 687016, 2013; UHRF1 binding to methylated oligo; in the data active = inhibition above about 21%;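 note: UHRF1 SRA domain binding a hemimethylated CpG hairpin DNA probe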
Target sequence (Q96T88 whole entry, looked up, the tested form may be a part): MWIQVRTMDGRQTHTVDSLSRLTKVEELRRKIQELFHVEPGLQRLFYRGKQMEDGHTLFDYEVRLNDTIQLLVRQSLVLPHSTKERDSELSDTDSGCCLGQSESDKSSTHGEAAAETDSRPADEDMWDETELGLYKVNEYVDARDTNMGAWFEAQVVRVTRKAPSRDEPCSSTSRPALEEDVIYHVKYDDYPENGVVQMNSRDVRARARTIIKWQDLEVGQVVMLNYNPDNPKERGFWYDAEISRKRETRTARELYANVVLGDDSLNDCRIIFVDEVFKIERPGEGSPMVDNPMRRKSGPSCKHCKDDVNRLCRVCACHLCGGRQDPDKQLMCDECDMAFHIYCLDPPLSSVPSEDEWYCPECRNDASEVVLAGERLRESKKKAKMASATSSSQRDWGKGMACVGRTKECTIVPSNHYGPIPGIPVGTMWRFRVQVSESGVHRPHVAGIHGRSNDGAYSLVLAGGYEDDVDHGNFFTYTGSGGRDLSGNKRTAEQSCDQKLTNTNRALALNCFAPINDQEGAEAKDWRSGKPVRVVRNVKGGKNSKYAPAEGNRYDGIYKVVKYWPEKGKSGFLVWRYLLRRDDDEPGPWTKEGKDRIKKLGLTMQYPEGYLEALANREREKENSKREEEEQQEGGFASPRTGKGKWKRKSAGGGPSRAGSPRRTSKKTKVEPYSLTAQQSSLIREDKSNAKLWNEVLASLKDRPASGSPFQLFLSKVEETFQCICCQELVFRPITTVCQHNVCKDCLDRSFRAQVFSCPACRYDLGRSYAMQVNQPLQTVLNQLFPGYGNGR
CASP6 VEID inh = human caspase-6 inhibitors, primary screen, biochemical, VEID-R110 fluorescence, single point, set 2. P55212. purified caspase-6, Z-VEID-R110 cleavage fluorescence. inhibition, % at 12.5 µM. 350,000 tested, 0.53% active. AID 686996, 2013;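 active = mean inhibition across replicates at least about 35%, with every replicate also reaching that limit, limit read from the data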
MBD2 inh = inhibitors of MBD2 binding to methylated DNA, primary screen, biochemical, TR-FRET, DNA-binding domain, human | MBD2 binding to methylated oligonucleotide | inhibition, % at 4.4 µM | Methyl-CpG-binding domain protein 2 (Homo sapiens), Q9UBB5 | 370,000 tested, 0.31% active; in the data active = inhibition above about 13%
LEDGF integ inh = blockers of LEDGF/p75-dependent integrase strand transfer – biochemical, TR-FRET, high throughput, primary screen. HIV-1 integrase (with human LEDGF/p75). TR-FRET IN-LEDGF/p75 DNA integration, Eu/Cy5. inhibition, % at 3.7 µM. 370,000 tested, 0.64% active. AID 743269, 2014;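 active = inhibition above the screen-wide mean plus 3 SD, cut at about 13% in these data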;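 note: signal is the Cy5 over europium emission ratio at 671 and 618 nm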
Each line names hits and unclear results; the compound was inactive in the other large screens.

CCCC(=O)Nc1ccc2c(c1)C(=O)N(C)[C@H]1CC[C@H](CC(=O)NCc3ccccc3Cl)O[C@@H]1CO2	none (no result: UHRF1 MBD2 ctr, MBD2 inh, LEDGF integ inh)
Cc1ccc(C)c(N2N=C(C(=O)OCc3nnc(-c4ccccc4Br)o3)CCC2=O)c1	CASP6 VEID inh 61
C=C(C)CCC(C)N1CCC(n2nccc2NC(=O)CCCc2ccccc2)CC1 (configuration not stated)	UHRF1 MBD2 ctr 20.9
COc1cc(/C=N/Nc2ccccn2)ccc1O	none
Cc1cc(NS(=O)(=O)c2ccc(NC(=O)NC(C)(C(F)(F)F)C(F)(F)F)cc2)no1	UHRF1 MBD2 ctr 21 (no result: CASP6 VEID inh)
CC(C)CNC(=O)C(=O)NC1CCCC1	UHRF1 MBD2 ctr 21.0 (no result: CASP6 VEID inh)
O=C(c1sc2cccc(F)c2c1Cl)N1CCN(c2ncccn2)CC1	UHRF1 MBD2 ctr 26 (no result: CASP6 VEID inh)
COC(=O)c1ccc2nc(-c3ccco3)c(Cc3ccccc3OC)n2c1	UHRF1 MBD2 ctr 26, MBD2 inh 16
COc1ccc(/C=C2\SC(=O)N(CC(=O)NCCCn3ccnc3)C2=O)cc1	CASP6 VEID inh 50
CCC(=O)N(C)C[C@@H]1Oc2cc(/C=C/c3ccccc3)ccc2S(=O)(=O)N([C@@H](C)CO)C[C@H]1C	none (no result: UHRF1 MBD2 ctr, MBD2 inh, LEDGF integ inh)
CCC(=O)NC(NC(=S)Nc1ccccc1Br)C(Cl)(Cl)Cl (configuration not stated)	CASP6 VEID inh 59
Cc1cc(C)n(-c2ccc3nnc(C)n3n2)n1	UHRF1 MBD2 ctr 24
CCN(C[C@H]1[C@H](c2ccccc2)[C@@H](CO)N1S(C)(=O)=O)C(=O)C1CCCC1	none (no result: UHRF1 MBD2 ctr, MBD2 inh, LEDGF integ inh)
CCO[C@@H]1OC(C(N)=O)=C[C@H](c2ccc(C(F)(F)F)cc2)[C@H]1CCCO	none
Cc1cc(NC(=O)CCC(=O)N(C(C(=O)NC(C)(C)C)c2ccccc2Cl)C(C)(C)C)no1 (configuration not stated)	UHRF1 MBD2 ctr 25.2
CC(C)NC(=O)N(C)C[C@H]1OCCCC[C@@H](C)Oc2ccc(NS(=O)(=O)c3ccc(F)cc3)cc2C(=O)N([C@H](C)CO)C[C@@H]1C	none (no result: UHRF1 MBD2 ctr, MBD2 inh, LEDGF integ inh)
Cc1ccc(NC2=C(N3CCOCC3)C(=O)c3ccccc3C2=O)cc1	LEDGF integ inh 30 (no result: CASP6 VEID inh)
CC(Sc1nccn1C)C(=O)NC1(C#N)CCCCC1 (configuration not stated)	none
O=C(O)c1cc([N+](=O)[O-])ccc1Nc1ccccc1	none
C[C@H](O)C#Cc1cnc2c(c1)C(=O)N([C@@H](C)CO)C[C@@H](C)[C@H](CN(C)Cc1cccc(F)c1)O2	none (no result: UHRF1 MBD2 ctr, MBD2 inh, LEDGF integ inh)
COc1ccc(CNC(=O)CSc2nc3ccccc3n2C(C)=O)cc1	UHRF1 MBD2 ctr 24
C[C@H](CO)N1C[C@H](C)[C@H](CN(C)Cc2ccc(-c3ccccc3)cc2)Oc2c(NC(=O)NC3CCCCC3)cccc2C1=O	none (no result: UHRF1 MBD2 ctr, MBD2 inh, LEDGF integ inh)
Cc1[nH]c2ccccc2c1/C=N/Nc1ccccn1	none
Cc1ccc(C(=O)NCC(=O)OC2CCCCC2=O)cc1C (configuration not stated)	none
Cc1nc(NC(=O)COC(=O)[C@@H](NC(=O)c2ccco2)C(C)C)c(Cl)cc1Cl	UHRF1 MBD2 ctr 42
CCOC(=O)c1[nH]nc(-c2c(O)cc(C)cc2O)c1-c1csc(C)n1	none (no result: CASP6 VEID inh)
CCOC(=O)C1CCN(C(=O)C(C)Sc2ccc(Cl)cc2)CC1 (configuration not stated)	UHRF1 MBD2 ctr 23 (no result: CASP6 VEID inh)
COc1ccc(-c2ccc3c(c2)[C@H]2[C@H](CCN2C(=O)Cc2cccnc2)[C@@H](CO)N3C)cc1	none (no result: UHRF1 MBD2 ctr, MBD2 inh, LEDGF integ inh)
Cc1ccc(Cc2c(-c3cccc(Br)c3)nc3ccc(C)cn23)cc1	none
Cc1cc(NS(=O)(=O)c2ccc(NC(=O)COc3ccccc3[N+](=O)[O-])cc2)no1	CASP6 VEID inh 74
CO[C@H]1CN(C)C(=O)c2ccc(NS(=O)(=O)c3cccc(Cl)c3)cc2OC[C@@H](C)NC[C@H]1C	CASP6 VEID inh 41 (no result: UHRF1 MBD2 ctr, MBD2 inh, LEDGF integ inh)
O=C(N[C@@H]1CC[C@@H](CC(=O)N2CCC(Cc3ccccc3)CC2)O[C@H]1CO)c1cnccn1	none (no result: UHRF1 MBD2 ctr, MBD2 inh, LEDGF integ inh)
O=C1c2cc([N+](=O)[O-])cc3cc([N+](=O)[O-])cc(c23)C(=O)N1c1ccccn1	CASP6 VEID inh 48
COc1cc(C2=NOC(C(=O)Nc3c(C)n(C)n(-c4ccccc4)c3=O)C2)cc(OC)c1OC (configuration not stated)	UHRF1 MBD2 ctr 24
O=C(NC1CCSc2ccccc21)c1cc([N+](=O)[O-])ccc1N1CCOCC1 (configuration not stated)	LEDGF integ inh 14
O=C(Cn1cnc2sc(-c3ccccc3)cc2c1=O)NCc1ccccc1	none (no result: CASP6 VEID inh)
COc1ccc(C(C)=O)cc1COC(=O)c1ccc2c(c1)OCCO2	none
CN1C(=O)c2cc(NC(=O)Nc3ccccc3)ccc2OC[C@H]2O[C@H](CC(=O)NC3CCC3)CC[C@@H]21	none (no result: UHRF1 MBD2 ctr, MBD2 inh, LEDGF integ inh)
O=C(C[C@@H]1C[C@H]2c3cc(NC(=O)Nc4ccccc4F)ccc3O[C@H]2[C@H](CO)O1)NCc1ccncc1	none (no result: UHRF1 MBD2 ctr, MBD2 inh, LEDGF integ inh)
CCN(CC)CCNC(=O)c1cc2c(-c3cccc(OC)c3)nn(C)c2s1	none
CCCCCc1nnc(NC(=O)c2ccc3nc[nH]c3c2)s1	UHRF1 MBD2 ctr 57
CS(=O)(=O)Nc1ccc2c(c1)[C@H]1C[C@H](CC(=O)NCc3cccnc3)O[C@@H](CO)[C@H]1O2	none (no result: UHRF1 MBD2 ctr, MBD2 inh, LEDGF integ inh)
COCC#Cc1cnc2c(c1)C(=O)N([C@H](C)CO)C[C@@H](C)[C@H](CN(C)C(=O)c1cccnc1)O2	none (no result: UHRF1 MBD2 ctr, MBD2 inh, LEDGF integ inh)
Cc1ccc(NC(=O)C(C)OC(=O)c2n[nH]c3ccccc23)cc1 (configuration not stated)	none
COc1ccccc1C(=O)NC(CCSC)C(=O)NCC(c1ccco1)N(C)C (configuration not stated)	none (no result: CASP6 VEID inh)
CN1C(=O)c2cc(NC(=O)c3cccs3)ccc2OC[C@@H]2O[C@H](CC(=O)N3CCCCC3)CC[C@H]21	none (no result: UHRF1 MBD2 ctr, MBD2 inh, LEDGF integ inh)
O=C(Cc1ccc(S(=O)(=O)N2CCOCC2)s1)Nc1ccccc1Br	UHRF1 MBD2 ctr 29
COc1cccc(C(=O)NCc2nnc(SCC(=O)Nc3nccs3)n2-c2ccccc2)c1	UHRF1 MBD2 ctr 95
O=C(O)CCNc1ccc(NCCC(=O)O)c2c1C(=O)c1ccccc1C2=O	UHRF1 MBD2 ctr 40, CASP6 VEID inh 70
CCCC#Cc1cnc2c(c1)C(=O)N([C@H](C)CO)C[C@H](C)[C@@H](CN(C)C(=O)NC1CCCC1)O2	none (no result: UHRF1 MBD2 ctr, MBD2 inh, LEDGF integ inh)
Cc1cc(N2CCCC2)ccc1NC(=O)CN1C(=O)NC2(CCCCC2)C1=O	CASP6 VEID inh 39
N#Cc1c(SCC(=O)Nc2nc3ccccc3s2)sc2c(O)cc(=O)[nH]c12	CASP6 VEID inh 60
CCCCNC(=O)C1C(c2ccc(C(F)(F)F)cc2)=Nc2ccccc2N1C(=O)c1ccc2nc(C)[nH]c2c1 (configuration not stated)	CASP6 VEID inh 40
CC(=O)Nc1cccc(NC(=O)c2ccc3[nH]c(C)c(C)c3c2)c1	none
